Reference: PubChem BioAssay (NCATS)
Values joined by “and” are separate entries in the source; they are usually repeats but may differ in a detail not shown here. Equal entries are not always repeated. Inconclusive results are not listed. Active and inactive are the calls of the source. Calls come from the whole dose curve; as a rule, active = well fitted curve in the direction sought with a large enough effect; inconclusive = small, poorly fitted or top-dose-only effect, or another doubt; inactive = no such curve, though single readings can be large; an effect the other way counts as inactive or inconclusive.

Key:
[1] = target: Cellular tumor antigen p53 (Homo sapiens) (UniProt P04637); assay: Primary qHTS for small molecule compounds that upregulate eGFP-tagged delta133p53alpha (in N-terminal) cells. (AID 2060322); details: NCI-H358 eGFP-delta133p53alpha fluorescence, 24 h; activation: active compounds read high; note: nearly all actives have a fitted effect of over 75% in size; note: potency is the fitted concentration of half-maximal effect;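 for activation: series mostly up to about 56 µM; 0% = DMSO vehicle and 100% = reference activator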
Sequence of Cellular tumor antigen p53 (Homo sapiens) (P04637 whole entry, looked up): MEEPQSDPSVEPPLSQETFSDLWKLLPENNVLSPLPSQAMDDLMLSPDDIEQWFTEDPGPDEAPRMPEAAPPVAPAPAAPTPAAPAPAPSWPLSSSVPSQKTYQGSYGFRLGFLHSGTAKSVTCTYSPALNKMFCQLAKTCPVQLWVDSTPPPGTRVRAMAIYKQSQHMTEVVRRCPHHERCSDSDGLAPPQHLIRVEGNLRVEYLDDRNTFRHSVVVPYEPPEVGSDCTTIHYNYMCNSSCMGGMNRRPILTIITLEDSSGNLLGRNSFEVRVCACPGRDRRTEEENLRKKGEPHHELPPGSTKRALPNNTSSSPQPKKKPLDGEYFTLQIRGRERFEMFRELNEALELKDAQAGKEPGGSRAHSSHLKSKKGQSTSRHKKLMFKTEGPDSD
Method in brief: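 NCI-H358 cells pre-induced 24 h with 10 ng/ml doxycycline to express N-terminal eGFP-delta133p53alpha, then dosed 24 h at 37C without doxycycline; fixed, Hoechst-stained, GFP intensity by laser scanning cytometry, normalized to DMSO (0%) and 57.5 uM 5-azacytidine (100%).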

[2] = target: Aldehyde dehydrogenase, mitochondrial (Homo sapiens) (UniProt P05091); assay: qHTS for Inhibitors of the Aldehyde Dehydrogenase Family (ALDH2) Primary screen (AID 2061308);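 note: plate controls were vehicle for no effect and reference inhibitor for full effect; nearly all actives have a fitted effect of over 55% in size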
[3] = BET inhibitor-based combinations targeting novel dependencies in MECOM-rearranged (r) AML: SET-2 cell line (AID 2202231); details: SET-2 AML cells viability, CellTiter-Glo luminescence, 48 h; viability: active compounds read low, concentration not given here; note: nearly all actives have a fitted effect of over 35% in size; note: potency is the fitted concentration of half-maximal effect;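 for viability: plate controls were DMSO treated cells for no effect and wells without cells for full effect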
Method in brief: (§1)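 Readout: CellTiter-Glo luminescence. Exposure: 48 h, 11 concentrations, 500 cells/well. Metric: AUC and within-line Z-AUC after DMSO/empty-well normalization.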

[4] = BET inhibitor-based combinations targeting novel dependencies in MECOM-rearranged (r) AML: OCI-AML3 cell line (AID 2202232); details: Potency: OCI-AML3 viability; note: potency is the fitted concentration of half-maximal effect; nearly all actives have a fitted effect of over 35% in size
Method in brief: as §1

[5] = BET inhibitor-based combinations targeting novel dependencies in MECOM-rearranged (r) AML: MV-4-11 cell line (AID 2202233); note: potency is the fitted concentration of half-maximal effect; nearly all actives have a fitted effect of over 45% in size
Method in brief: (§2)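 Seeding density was 500 cells/well, and drug exposure lasted 48 hr under standard culture conditions. Read-out used CellTiter-Glo reagent with a 15 min room-temperature incubation before luminescence measurement; AUC and Z-AUC summarize the normalized responses.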

[6] = BET inhibitor-based combinations targeting novel dependencies in MECOM-rearranged (r) AML: HNT-34 cell line (AID 2202234); note: potency is the fitted concentration of half-maximal effect; nearly all actives have a fitted effect of over 35% in size
Method in brief: as §2

[7] = BET inhibitor-based combinations targeting novel dependencies in MECOM-rearranged (r) AML: UCSD-AML1 cell line (AID 2202235); note: nearly all actives have a fitted effect of over 40% in size; note: potency is the fitted concentration of half-maximal effect
Method in brief: as §2

[8] = BET inhibitor-based combinations targeting novel dependencies in MECOM-rearranged (r) AML: AML-191 cell line (AID 2202236; note: nearly all actives have a fitted effect of over 35% in size; note: potency is the fitted concentration of half-maximal effect)
Method in brief: as §1

[9] = BET inhibitor-based combinations targeting novel dependencies in MECOM-rearranged (r) AML: AML-194 cell line (AID 2202237; note: potency is the fitted concentration of half-maximal effect; nearly all actives have a fitted effect of over 40% in size)
Method in brief: as §1

[10] = target: Retinaldehyde dehydrogenase 3 (Homo sapiens) (UniProt P47895); assay: qHTS for Inhibitors of the Aldehyde Dehydrogenase Family (ALDH1A3) Validation screen (AID 2061312); note: nearly all actives have a fitted effect of over 45% in size; note: potency is the fitted concentration of half-maximal effect
[11] = target: Retinaldehyde dehydrogenase 3 (Homo sapiens) (UniProt P47895); assay: qHTS for Inhibitors of the Aldehyde Dehydrogenase Family (ALDH1A3) Primary screen (AID 2061315);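 note: plate controls were DMSO vehicle for no effect and reference inhibitor for full effect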
[12] = target: Retinal dehydrogenase 2 (Homo sapiens) (UniProt O94788); assay: qHTS for Inhibitors of the Aldehyde Dehydrogenase Family (ALDH1A2) Confirmation screens (AID 2061314); note: nearly all actives have a fitted effect of over 65% in size

N#CC(CCCN1CCN(/N=C/c2cccnc2)CC1)(c1ccccc1)c1ccccc1
inactive: activation [1] -7.16% | Potency [2]

COc1ccc(S(=O)(=O)Nc2cccnc2Nc2ccc(O)cc2)cc1
active: Potency [3] 1.32 µM | Potency [4] 0.662 µM | Potency [5] 0.742 µM | Potency [6] 0.59 µM | Potency [7] 0.468 µM | Potency [8] 0.468 µM | Potency [9] 0.662 µM

Cc1nn(C)c2c1C(c1ccc(C(F)(F)F)cc1)C(C#N)=C(N)O2 (configuration not stated)
inactive: viability [3] 87.6% | Potency [7] | Potency [8]

O=[N+]([O-])c1cc(Cl)ccc1S(=O)(=O)N1CCN(Cc2ccccc2)CC1
inactive: activation [1] 0.955% | Potency [2] | Potency [10] | Potency [11]

CN(C)CCC[C@]1(c2ccc(F)cc2)OCc2cc(C#N)ccc21
inactive: activation [1] 0.477% | Potency [2] | Potency [10] | Potency [11]

Cn1c(=O)cc(N2CCCC(N)C2)n(Cc2ccccc2C#N)c1=O (configuration not stated)
inactive: activation [1] 0% | Potency [2] | Potency [10] | Potency [11]

Clc1ccc2c(c1)C1=NCCN1c1c(-c3noc(C4CC4)n3)ncn1-2
inactive: activation [1] -0.477% | Potency [2] | Potency [10] | Potency [11]

C[C@H](Oc1cc(-c2cnn(C3CCNCC3)c2)cnc1N)c1c(Cl)ccc(F)c1Cl
inactive: activation [1] 14.8% | Potency [2] | Potency [10] | Potency [11]

O=C(c1c2ccccc2cc2ccccc12)N1CCC(N2CCC[C@@H](C(=O)N3CCOCC3)C2)CC1
inactive: activation [1] -1.91% | Potency [2] | Potency [10] | Potency [11]

CCCC(N[C@@H](C)C(=O)N1[C@H](C(=O)O)C[C@@H]2CCCC[C@@H]21)C(=O)OCC (some centres not stated)
inactive: activation [1] 2.39% | Potency [2] | Potency [10] | Potency [11]

CNC(=O)COC(=O)N1CCC(CCc2ccc(Cl)cc2)CC1
inactive: activation [1] -1.91% | Potency [2] | Potency [10] | Potency [11]

COc1cc(-c2cn(C3CCc4c(F)cccc4N(CC(F)(F)F)C3=O)nn2)ccc1-n1cnc(C)c1 (configuration not stated)
inactive: activation [1] 6.68% | Potency [2] | Potency [10] | Potency [11]

CCc1cnc(N2CCC(c3nc(COc4ccc(-n5cnnn5)cc4)cs3)CC2)nc1
inactive: activation [1] 2.86% | Potency [2] | Potency [10] | Potency [11]

CC[C@H]1OC(=O)[C@H](C)[C@@H](O[C@H]2C[C@@](C)(OC)[C@@H](O)[C@H](C)O2)C(C)[C@@H](O[C@@H]2O[C@H](C)C[C@H](N(C)C)[C@H]2O)[C@](C)(O)C[C@@H](C)CN(C)[C@H](C)[C@@H](O)[C@]1(C)O (some centres not stated)
inactive: activation [1] -5.73% | Potency [2] | Potency [10] | Potency [11]

O=C(Nc1ccccc1)N1CCC(Cc2cnc3ccccc3c2)CC1
inactive: activation [1] 3.34% | Potency [2] | Potency [10] | Potency [12] | Potency [11]

CC(=O)NCC1CN(c2ccc(-c3ccc(CNCc4cn[nH]n4)cc3)c(F)c2)C(=O)O1 (configuration not stated)
inactive: activation [1] -4.77% | Potency [2]
active: Potency [10] 3.98 µM

COc1ccc(Cl)cc1[C@@]1(F)C(=O)Nc2cc(C(F)(F)F)ccc21
inactive: activation [1] 24.8% | Potency [2] | Potency [10] | Potency [11]

Cc1ccc(-c2cn3c4c(sc3n2)CCCC4)cc1
active: Potency [10] 25.1 µM
inactive: activation [1] 11% | Potency [2]

C=C(F)c1sc(CNCCCNc2cc(=O)c3ccccc3[nH]2)c(C)c1Br
inactive: activation [1] 18.1% | Potency [2] | Potency [10] | Potency [11]

C=C1CC[C@H](O)CC1=C/C=C1\CCC[C@]2(C)[C@@H]([C@H](C)/C=C/[C@H](C)C(C)C)CC[C@@H]12
active: Potency [10] 8.91 µM
inactive: activation [1] 5.73% | Potency [2]

O=C(Nc1cc2cc[nH]c2cn1)c1ccccc1
inactive: activation [1] -10% | Potency [2]
active: Potency [10] 39.8 µM

Cc1cccc(C#Cc2cc(F)cc(C#N)c2)n1
active: Potency [10] 5.62 µM
inactive: activation [1] -6.68% | Potency [2]

COC(=O)[C@H](CC1C=NC=N1)NCC12CC3CC(CC(C3)C1)C2 (some centres not stated)
inactive: activation [1] -8.11% | Potency [2] | Potency [10]

COc1cc(Br)c(S(=O)(=O)Nc2ccc(Cl)c(O[C@@H]3CCN(C)C3)c2)cc1OC
inactive: activation [1] 21.5% | Potency [2] | Potency [10] | Potency [11]

COC(=O)CCc1ccc(OCC(O)CNC(C)C)cc1 (configuration not stated)
inactive: activation [1] 13.4% and 16.7% | Potency [2] | Potency [10] | Potency [11]

CON(C)C(=O)[C@H](O)[C@H](Cc1ccccc1)NC(=O)c1cc2cc(Cl)ccc2[nH]1
inactive: activation [1] -8.59% | Potency [2] | Potency [10] | Potency [11]

COc1cc2c(Nc3cc(F)c(Cl)c(Cl)c3)ncnc2cc1OCC1CCCN(C)CCC1
active: Potency [1] 23.9 µM
inactive: Potency [2] | Potency [10] | Potency [11]

O=C(O)C1(c2ccc(-c3ccc(Cl)c(Cl)c3)c(F)c2)CC1
inactive: activation [1] -12.9% | Potency [2]
active: Potency [10] 44.7 µM

c1ccc(-c2csc(N3CCOCC3)n2)cc1
inactive: activation [1] -7.16% | Potency [2] | Potency [10] | Potency [11]

Cc1ccc(COC(=O)N2CC[C@@H](CNc3ncccn3)[C@@H](F)C2)cc1
inactive: activation [1] 1.91% | Potency [2] | Potency [10] | Potency [11]

Cc1ccc(C)c(OCCn2cc(C(=O)O)c3ccccc32)c1
inactive: activation [1] 7.16% | Potency [2] | Potency [10] | Potency [11]

COc1cncc(C#Cc2ccccn2)c1
inactive: activation [1] 1.43% | Potency [2]
active: Potency [10] 22.4 µM

O=[N+]([O-])c1cn2c(n1)OC[C@@H](OCc1ccc(-c3ccc(OC(F)(F)F)cc3)nc1)C2
inactive: activation [1] -3.34% | Potency [2] | Potency [10] | Potency [11]

CCCCOc1ccc(-c2cncc(C(=O)NCc3cccnc3N3CCOCC3)c2)cc1Cl
inactive: activation [1] 7.64% | Potency [2] | Potency [10] | Potency [11]

Cn1c2ccc(NC(=O)c3ccccc3)cc2c(=O)n2nc(C(=O)O)cc12
inactive: activation [1] 8.59% | Potency [2] | Potency [10] | Potency [11]

CCC(=O)N1CCc2cc(OC)c(O)cc2C1
active: Potency [10] 22.4 µM
inactive: activation [1] -7.64% | Potency [2]

CN(C)CCOc1cc(NS(=O)(=O)c2c(Cl)cc(C(F)(F)F)cc2Cl)ccc1Cl
inactive: activation [1] 0.477% | Potency [2] | Potency [10] | Potency [11]

CCCCOc1cc(C(=O)OCCN(CC)CC)ccc1N
inactive: activation [1] -2.82% and 0% | Potency [2] | Potency [10] | Potency [11]

O=C(Nc1nc2ccc([N+](=O)[O-])cc2s1)C1CCCCC1
inactive: activation [1] 17.2% | Potency [2]
active: Potency [10] 3.98 µM
